From PubChem BioAssay
Rows were chosen to be rich in hits. Some 3.3% of all compounds tested hit in one or more screens of this group.
Vaccinia Venus – inhibitors of vaccinia virus (Venus reporter) | Vaccinia virus Venus reporter expression, fluorescence | Potency, µM (titrated, usually from 36.5 µM), for inactives: at the highest dose activity change, negative = inhibition, hits mostly inhibitors | hit rate 0.46% among 330,000 | AID 720580; calls by dose curve; tested in A549 cells; further: nearly all actives have a fitted effect of over 30% in size
HCV inh – inhibitors of hepatitis C virus infection | Potency, µM (doses to about 41.8 µM), inactives show top-dose activity change, negative = inhibition, hits mostly inhibitors | AID 651820 | Huh7.5.1 HCVcc-Cre infection, luciferase reporter, 44 h | hit rate 3.4% among 340,000; active means well fitted inhibition curve with a large enough effect; inconclusive means small, poorly fitted or top-dose-only effect, or another doubt; inactive means no such curve, though single readings can be large or run the other way
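Infectious HCV cell culture screen: compound-treated cells (1,000/well, pre-plated 4 h) are infected with HCVcc-Cre at roughly 0.5 moi and grown 44 h. Infection is quantified by luciferase signal after 15 min substrate incubation at room temperature.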
VACV mCherry inh – vaccinia inhibition (mCherry reporter) | hit rate 0.63% among 310,000 | Potency, µM (titrated, usually from 36.5 µM), without a hit: at the top dose activity change, negative = inhibition, usual class: inhibitors | Vaccinia virus mCherry reporter infection, fluorescence; calls by dose curve; tested in A549 cells; further: nearly all actives have a fitted effect of over 35% in size
* hit, by the source's call; i = inactive; ? = inconclusive; . = no result shown; [ ] = dose if it differs, or a comment. On the % scale 0 is the no-effect control and ±100 the full control effect; potency means the concentration at half of the fitted maximal effect.

SMILES | Vaccinia Venus | HCV inh | VACV mCherry inh
CC(=O)Nc1ccc(C(=O)N/N=C/c2ccccc2OC(=O)c2ccc(Cl)cc2)cc1 | ? | ? | -15%[1.46 µM]
C/C(=N\Nc1cc(-c2ccccc2)nc(-c2ccccc2)n1)c1ccc(O)c(C)c1 | ? | 3.5µM* | 0%
COC(=O)c1cc(S(=O)(=O)N2CCC(c3cc(OC)ccc3OC)C2)c[nH]1 (stereo not given) | . | 6.3µM* | .
C[n+]1c(-c2ccccc2)sc([S-])c1-c1ccccc1 | 2%[7.34 µM] | ? | -15%[7.34 µM]
COc1cc(CNC(C)(C)CO)ccc1OCC(=O)Nc1ccc(Br)cc1 | . | 13µM* | .
CCn1cc(C2=NCCO2)c2ccccc21 | ? | ? | 10µM*
COCCNC(=S)Nc1cc(OC)c(NC(=O)c2ccco2)cc1OC | -8% | 13µM* | -20%
CC(NC(=O)c1cccnc1)c1nnc2n1CCN(Cc1ccc(-c3ccccc3Cl)o1)CC2 (stereo not given) | -16% | . | i
CCc1noc(C)c1C(=O)N1CCN(c2ccc([N+](=O)[O-])cc2)CC1 | -16% | . | -10%
CCOc1ccc(/C=N/n2c(C3CCCCC3)n[nH]c2=S)cc1 | . | 11µM* | .
O=C(Nc1cccc(S(=O)(=O)N2CCOCC2)c1)c1cccc(S(=O)(=O)N2CCCCC2)c1 | -17% | -17% | -4%
CCN(CCO)c1ccc(Nc2cc(-c3ccc(-c4ccccc4)cc3)ncn2)cc1 | -25% | . | 32µM*
CCOC(=O)c1c(-c2ccccc2)oc2ccc(O)c(CN3CCN(C)CC3)c12 | ? | 13µM* | ?
O=C1CC(N2CCN(S(=O)(=O)c3ccccc3F)CC2)C(=O)N1c1ccc(F)cc1F (stereo not given) | 17% | 9% | -10%
Cc1ccc(-n2nc3c(=O)n(CCCC(=O)NCc4cccc(Cl)c4)nc(C)c3c2C)cc1 | . | 22µM* | .
COc1ccc(N2CCN(c3oc(COc4ccccc4)nc3C#N)CC2)cc1 | -15% | -19% | -22%
OCCCNc1cc(-c2ccnc(Nc3cccc(Cl)c3)n2)ccn1 | 1µM* | 2µM* | ?
Cc1ccc(NC(=S)N(CCCN2CCCC2)Cc2cccn2Cc2ccc(Cl)cc2)cc1Cl | -19% | 0.56µM* | -16%
O=C1CN(c2nc(-c3cccs3)nc3sc4c(c23)CCCC4)CCN1 | ? | 5.6µM* | -22%
CC(NC(=O)c1cccc(N(C)C)c1)c1ccc(-n2ccnc2)cc1 (stereo not given) | -24% | -17% | -24%
COc1ccccc1C1CC(=O)Oc2c(C(C)C)ccc(C)c21 (stereo not given) | 0% | ? | i
CC(=O)c1ccc(N2CCN(C(=O)CCS(=O)(=O)c3ccc4c(c3)oc(=O)n4C)CC2)cc1 | -2% | . | 3%
COc1cc2cnc(-c3ccccc3)c(-c3ccc([N+](=O)[O-])cc3)c2cc1OC | -20% | 3% | -5%
CCCCC(=O)Nc1ccc2nc(SCC(=O)N3CCc4ccccc43)sc2c1 | -6% | . | -14%
COc1c2c(cc3c1OCO3)C13C=CC(OC)CC1N(C2)CC3O (stereo not given) | -17% | . | -13%
SMILES | Vaccinia Venus | HCV inh | VACV mCherry inh
COc1ccccc1Nc1nc(N)nc(CCl)n1 | -2%[7.34 µM] | 4.5µM* | -6%[7.34 µM]
O=C(Nc1ccc2nc3ccccc3nc2c1)c1ccccc1 | ? | ? | 10µM*
CN(C)c1nc(Nc2ccc(F)cc2)nc(Oc2ccc(F)cc2)n1 | . | 1% | .
CNc1ccc(Br)cc(C(=O)/C=C/c2ccc(OC)cc2)c1=O | -6% | 34% | i
CC1=C(C(=O)N2CCN(c3cccc(C)c3C)CC2)C2(CCCCC2)OC1=O | -10% | . | i
CC(C)(C)OC(=O)C[C@@H]1C/C=C\C[C@H](CC(=O)N(CCO)Cc2ccccc2)C(=O)N2CCC[C@H]2COC1=O | -12% | 1.1µM* | -10%
Cc1ccc(Cn2ccsc2=NC(=O)COC(=O)C(C)C)cc1 | 2% | 11% | -21%
COc1ccc(C(=O)NCCCNC(=O)c2cccnc2)cc1OC | 8% | 1% | 7%
Cc1cc(Cl)c(S(=O)(=O)N2CCCCCC2)cc1OCC(N)=O | -20% | -5% | ?
O=C(Nn1cnnc1)c1cc(Br)ccc1Cl | . | 15% | .
Cc1nn(S(=O)(=O)c2cccs2)c(C)c1Sc1ccc([N+](=O)[O-])cc1 | ? | 10µM* | ?
CCCCNc1c(-c2ccc(OC)c(SC3CCCCC3)c2)nc2ccc(Cl)cn12 | -17% | 7% | i
CCOc1cc(/C=C(/C#N)c2nc3ccccc3[nH]2)ccc1Oc1ccc([N+](=O)[O-])cn1 | -24% | ? | i
Cc1cc(C)nc(SSc2nc(C)cc(C)n2)n1 | -6% | 9% | i
O=C(Nc1cccc(-c2nc3ncccc3o2)c1)c1cc2ccccc2o1 | 1% | ? | -16%
Cc1ncc([N+](=O)[O-])n1CC(=O)Nc1ccc(F)c(Cl)c1 | -9% | 27% | i
Cc1ccc(Cn2c(=O)n(Cc3ccc(C(=O)NC4CCN(Cc5ccccc5)CC4)cc3)c(=O)c3ccccc32)cc1 | 4% | . | 12%
COc1ccc2cc(CO)c3cc(OC)c(OC)cc3c2c1 | ? | 13µM* | ?
CC(=O)c1ccc(NC(=O)CCc2c(C)nc3cc(-c4ccc(Cl)cc4)nn3c2C)cc1 | -4% | . | -16%
Cc1cnc(C)c(Nc2nc(C(N)Cc3ccccc3)cs2)n1 (stereo not given) | -10% | . | -7%
CCCC[C@@H]1CNCCN1CCCc1cc(OC)c(OC)c(OC)c1 | 3% | 1% | i
Cc1ccc(CSCc2nc3ccccc3[nH]2)cc1 | -20% | ? | -16%
COc1cc(C(=O)Nc2nc(-c3ccc(C)cc3)cs2)ccc1OCC(=O)N1CCOCC1 | . | 11µM* | .
O=S(=O)(c1ccc2c(c1)OCCO2)N1CCN(c2nc(-c3ccccc3)nc3ccccc23)CC1 | -8% | . | -8%
Cc1ccc(-n2c(C)cc(C(=O)COC(=O)C3=NNC(=O)CC3)c2C)cc1 | -17% | 6% | .
SMILES | Vaccinia Venus | HCV inh | VACV mCherry inh
CCN1C(=O)N[C@@H](c2ccco2)C(C(=O)OC)=C1C | -11% | 10% | -6%
O=C(CCCCCNC(=O)c1ccccc1)N/N=C/c1ccc(O)cc1O | 4% | -5% | -5%
Cc1nnc(N2CCC(C(=O)NCCc3ccccc3Cl)CC2)c2nn(-c3ccccc3)c(C)c12 | ? | . | 28µM*
CCCOc1ccc(Oc2nc(NCC(C)C)nc(N3CCOCC3)n2)nn1 | -11% | . | -14%
COc1cccc2c1OC[C@@H](CO)[C@H]2N(C)C(=O)Nc1ccccc1 | . | 4% | .
O=C(CCCc1nc(-c2ccc(Cl)cc2)no1)NC1CCCCC1 | -13% | 7.1µM* | -11%
COc1ccc(N2C(=NC(=O)c3ccccc3)SC3CS(=O)(=O)CC32)cc1 (stereo not given) | -15% | 29% | i
C#CCOCCOCCOCCNc1nc(N2CCN(C(=O)CCCCCCCCCCNC(=O)Cn3cc(C[C@@H](C)O)nn3)CC2)nc(N2CCN(C(=O)CCCCCCCCCCNC(=O)[C@H](CCCCN)n3cc(CCCC(=O)O)nn3)CC2)n1 | -6% | ? | i
C[C@]12c3[nH]c4ccccc4c3CCN1C(=O)C(CC(=O)NCCc1ccccn1)C[C@@H]2C(=O)N1CCCCC1 (stereo not given in full) | -10% | 12% | i
O=C(Nc1ccc(C(=O)N2CCN(c3ccncc3)CC2)cc1)c1ccc(Br)o1 | 6% | . | 0%
COc1ccc(NCCC(O)c2ccc(Cl)cc2)cc1 (stereo not given) | -7% | 18% | -13%
O=C(NCCCN1CCCC1)C1CCN(C(=O)c2cc3sccc3n2Cc2ccc(F)cc2)CC1 | -22% | 25µM* | -26%
CCOc1ccc2nc(NC(=O)CSc3cn[nH]n3)sc2c1 | -18% | ? | -18%
CCc1ccc(NC(=S)Nc2ccc3[nH]c(=O)[nH]c3c2)cc1 | 1% | -7% | -7%
CCCCN(CCCC)c1ccc(/C=C2\C=Cc3ccccc32)cc1 | 10% | . | 26%
N=c1ccn(Cc2ccc(Cl)cc2)cc1 | ? | 1.1µM* | .
